Data: PubChem BioAssay
Values joined by “and” are separate entries in the source; they are usually repeats but may differ in a detail not shown here. Equal values may be shown once. Inconclusive results are not listed. Active and inactive are the calls of the source.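 How the source made its calls, unless noted: active means mean z-score across replicates of 1.96 or higher in either the MELAS or the Rieske mutant cell line; inactive means the rest.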

What was measured:
[1] = viability loss in pontine glioma line – cell-based, SU-DIPG-XXV, MIPE5.0, CellTiter-Glo, qHTS, dose response (AID 1347065; cut-off not given, nearly all actives have AC50 up to about 26 µM;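 further: cells exposed to compound for 48 hours before ATP readout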); details: CellTiter-Glo ATP luminescence
[2] = SU-DIPG-VI glioma cell viability, MIPE4.0 library, CellTiter-Glo luminescence, qHTS (AID 1347066; cut-off not given, nearly all actives have AC50 up to about 30 µM;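 further: cells exposed to compound for 48 hours before readout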); details: CellTiter-Glo ATP luminescence
[3] = JHH-DIPG-1 glioma cell viability, MIPE5.0 library, CellTiter-Glo luminescence, qHTS (AID 1347067; cut-off not given, nearly all actives have AC50 up to about 26 µM;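 further: cells exposed to compound for 48 hours before readout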); details: JHH-DIPG-1 glioma viability, CellTiter-Glo ATP luminescence
[4] = SU-DIPG-XXV glioma cell viability, MIPE5.0 library, qHTS (AID 1347068; cut-off not given, nearly all actives have IC50 up to about 30 µM)
[5] = phospholipid biosynthesis inhibitors in animal cells, primary screen, cell-based, LOPAC library, screen 4 (AID 1347384; call rule not given here); details: phospholipid biosynthesis inhibition screen, at 10 µM
[6] = survival rescue of mitochondrial mutant cells in low glucose, primary screen, MELAS cybrids, Rieske KO mouse fibroblasts, CellTiter-Glo (AID 1508586);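 further: z relative to plate mean and SD of compound and empty wells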
[7] = target: NAD(+) hydrolase SARM1 (Homo sapiens) (UniProt Q6SZW1); assay: SARM1 TIR NADase inhibitors, cell lysate, NAD-Glo luminescence (AID 1508614;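 active means compound whose remaining NAD level is above about 45 nM, limit read from the data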); details: SAM-TIR HEK293T lysate NADase, at 1 µM, stronger effect = higher value
[8] = target: Mitogen-activated protein kinase 7 (Homo sapiens) (UniProt Q13164); assay: ERK5 transactivation activators in reporter cells, primary screen, cell-based, HTS (AID 1508626;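 active means luciferase signal above three times the same-plate solvent-only control wells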;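 further: luciferase driven by Gal4-ERK5 fusion binding five Gal4 sites before minimal TATA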); details: HeLa Gal4-ERK5 transactivation, 18 h, at 5 µM, stronger effect = higher value
[9] = viability rescue of complex I mutant cybrids, primary screen, cell-based, galactose medium, ATP luminescence (AID 1645843;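 active means z-score of at least 1.8 in each of two replicates, scored against plate mean and spread of sample wells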;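 further: positive z means more ATP and so rescue of galactose-driven cybrid death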); details: complex I mutant cybrid cells, 72 h, stronger effect = higher value
[10] = LFS_MB_P medulloblastoma growth inhibition, cell-based, chromothripsis tumors, cisplatin or BGB combos (AID 1671449; in the data active means inhibition above about 80%;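 further: cells exposed for 96 hours; 0% = vehicle DMSO and 100% = killing by high DMSO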); details: LFS_MB_P medulloblastoma cells
[11] = HDN33 neuroblastoma growth inhibition, cell-based, chromothripsis tumors, cisplatin or BGB combos (AID 1671450; in the data active means inhibition above about 80%;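 further: cells exposed to compound for four days; 0% = vehicle DMSO and 100% = cell killing by high DMSO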); details: HDN33 neuroblastoma cells, stronger effect = higher value
[12] = ICB984 medulloblastoma cell growth inhibition, synergistic combos for chromothripsis tumors, cisplatin or BGB combos (AID 1671451; call rule not given here;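 further: cells exposed for 96 hours before readout; 0% = vehicle DMSO and 100% = killing by high DMSO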); details: ICB984 medulloblastoma cells, drug combinations, stronger effect = higher value
[13] = LFS_MB_1R medulloblastoma cell growth inhibition, synergistic combos for chromothripsis tumors, cisplatin or BGB combos (AID 1671452; in the data active means inhibition above about 80%;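 further: cells exposed for 96 hours before readout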); details: LFS_MB_1R medulloblastoma cells, stronger effect = higher value
[14] = HTB85 osteosarcoma cell growth inhibition, synergistic combos for chromothripsis tumors, BGB or cisplatin IC20 combos (AID 1671453; in the data active means inhibition above about 80%;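 further: cells exposed for 96 hours before readout; 0% = vehicle DMSO and 100% = high DMSO killing control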); details: HTB85 osteosarcoma cells, drug combinations, stronger effect = higher value
[15] = CRL2098 osteosarcoma cell growth inhibition, synergistic combos for chromothripsis tumors, BGB or cisplatin IC20 combos (AID 1671454; in the data active means inhibition above about 80%;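 further: cells exposed for 96 h before readout; 0% = vehicle DMSO and 100% = killing by high DMSO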); details: CRL2098 osteosarcoma cells, drug combinations, stronger effect = higher value
[16] = HD-MB03 medulloblastoma cell growth inhibition, synergistic combos for chromothripsis tumors, BGB or cisplatin IC20 combos (AID 1671455; in the data active means inhibition above about 83%;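 further: 0% = vehicle DMSO and 100% = high DMSO as cytotoxic control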); details: HD-MB03 medulloblastoma cells, stronger effect = higher value
[17] = MELAS cybrid survival, CellTiter-Glo 48 h, stronger effect = higher value
[18] = Rieske KO mouse fibroblast survival, CellTiter-Glo 72 h
[19] = measured here: combination with BGB IC40, at 0.05 µM

Mitogen-activated protein kinase 7 (Homo sapiens), sequence (Q13164 whole entry, looked up, the tested form may be a part): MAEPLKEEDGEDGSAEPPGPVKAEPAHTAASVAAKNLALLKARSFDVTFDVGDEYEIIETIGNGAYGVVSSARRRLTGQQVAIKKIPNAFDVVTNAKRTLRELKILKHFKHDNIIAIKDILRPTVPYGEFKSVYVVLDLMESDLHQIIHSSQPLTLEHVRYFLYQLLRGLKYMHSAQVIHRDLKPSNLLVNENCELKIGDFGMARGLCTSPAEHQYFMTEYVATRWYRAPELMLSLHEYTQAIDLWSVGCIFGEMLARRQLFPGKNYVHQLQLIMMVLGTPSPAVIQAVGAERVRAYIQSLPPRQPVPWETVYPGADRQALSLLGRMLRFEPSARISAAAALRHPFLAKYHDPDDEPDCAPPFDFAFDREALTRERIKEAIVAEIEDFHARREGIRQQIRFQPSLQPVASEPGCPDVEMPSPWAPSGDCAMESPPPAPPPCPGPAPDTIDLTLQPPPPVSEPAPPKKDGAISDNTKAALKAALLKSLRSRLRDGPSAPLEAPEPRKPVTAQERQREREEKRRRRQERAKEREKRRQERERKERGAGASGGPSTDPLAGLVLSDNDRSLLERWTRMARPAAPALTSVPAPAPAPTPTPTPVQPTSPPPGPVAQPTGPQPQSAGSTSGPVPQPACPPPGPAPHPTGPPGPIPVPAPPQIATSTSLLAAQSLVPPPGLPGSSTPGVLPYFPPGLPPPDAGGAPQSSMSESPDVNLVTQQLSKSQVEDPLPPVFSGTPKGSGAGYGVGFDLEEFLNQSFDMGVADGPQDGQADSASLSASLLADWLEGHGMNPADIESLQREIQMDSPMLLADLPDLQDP
NAD(+) hydrolase SARM1 (Homo sapiens), sequence (Q6SZW1 whole entry, looked up, the tested form may be a part): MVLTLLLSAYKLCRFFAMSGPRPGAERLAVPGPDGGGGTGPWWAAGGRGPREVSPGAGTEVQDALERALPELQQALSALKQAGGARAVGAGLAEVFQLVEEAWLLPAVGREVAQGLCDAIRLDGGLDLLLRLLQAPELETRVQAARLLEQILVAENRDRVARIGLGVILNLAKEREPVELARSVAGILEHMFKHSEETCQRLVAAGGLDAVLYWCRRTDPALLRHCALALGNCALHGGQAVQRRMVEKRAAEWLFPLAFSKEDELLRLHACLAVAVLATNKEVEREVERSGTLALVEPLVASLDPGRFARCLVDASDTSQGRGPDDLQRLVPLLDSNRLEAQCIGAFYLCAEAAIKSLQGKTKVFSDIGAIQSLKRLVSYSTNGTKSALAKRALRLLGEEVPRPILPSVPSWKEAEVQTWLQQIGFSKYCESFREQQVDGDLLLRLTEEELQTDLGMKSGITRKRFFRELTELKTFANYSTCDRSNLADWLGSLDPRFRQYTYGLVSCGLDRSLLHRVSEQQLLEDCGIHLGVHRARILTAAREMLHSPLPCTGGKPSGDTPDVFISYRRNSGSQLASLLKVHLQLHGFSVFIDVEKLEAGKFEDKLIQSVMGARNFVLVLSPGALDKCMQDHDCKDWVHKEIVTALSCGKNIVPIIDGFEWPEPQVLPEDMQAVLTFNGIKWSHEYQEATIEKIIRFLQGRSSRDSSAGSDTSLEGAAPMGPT

Compound: CCn1cc(C(=O)O)c(=O)c2cc(F)c(N3CCNC(C)C3)c(F)c21 (centres undefined)
- outcome [1]: inactive
- outcome [2]: inactive
- outcome [3]: inactive
- outcome [4]: inactive
- outcome [5]: inactive
- z-score [6, 17]: -0.544 (inactive) and -0.435 (inactive)
- z-score [6, 18]: 0.167 and 0.141
- remaining NAD [7]: 10 nM (inactive)
- luciferase signal [8]: 36 AU (inactive)
- z-score [9]: 0.475 (inactive) and -0.065 (inactive)
- inhibition ([10]; at 0.5 µM, stronger effect = higher value): -15.3% (inactive) and -10.6% (inactive)
- inhibition ([10]; measured here: combination with BGB IC20, at 0.005 µM): -5.89% and -31.7%
- inhibition ([10]; measured here: combination with BGB IC40, at 0.005 µM): -27.7% and -17%
- inhibition [10, 19]: -32.7% and -10.2%
- inhibition ([10]; measured here: combination with cisplatin, at 0.5 µM, stronger effect = higher value): -27.9% and -16%
- inhibition ([10]; measured here: combination with cisplatin, at 5 µM, stronger effect = higher value): -19.1% and -19.2%
- inhibition ([11]; BGB combo, at 5 µM): -42.8% and -11.5%
- inhibition ([11]; at 0.5 µM): -39.6% (inactive) and -19.9% (inactive)
- inhibition ([11]; cisplatin combo, at 5 µM): -22.1% and -6.52%
- inhibition ([11]; measured here: with BGB IC20 combination, at 0.5 µM): -33.5% and -33.9%
- inhibition ([11]; measured here: with cisplatin IC20 combination, at 0.5 µM): -40.2% and -6.39%
- inhibition ([11]; single agent, at 5 µM): -51.7% and -21.7%
- inhibition ([12]; BGB IC20 combo, at 0.005 µM): -2.68% and 6.83%
- inhibition ([12]; BGB IC40 combo, at 0.005 µM): -5.47% and -12.9%
- inhibition ([12]; BGB IC40 combo, at 0.05 µM): -30.9% and -16.1%
- inhibition ([12]; at 0.5 µM): -32.8% (inactive) and -22.8% (inactive)
- inhibition ([12]; cisplatin combo, at 0.05 µM): -34.5% and -19.4%
- inhibition ([12]; cisplatin combo, at 0.5 µM): -41.4% and -25.5%
- inhibition ([12]; cisplatin combo, at 5 µM): -38.8% and -8.31%
- inhibition ([12]; measured here: 5 uM single agent, at 5 µM): -28.6% and -13.7%
- inhibition ([13]; at 0.5 µM): -35.3% (inactive) and -9.61% (inactive)
- inhibition [13, 19]: -24.9% and -19.8%
- inhibition ([13]; measured here: combination with cisplatin, at 0.5 µM): -39.3% and -32.8%
- inhibition ([13]; measured here: combination with cisplatin, at 5 µM): -53.1% and -17.8%
- inhibition ([14]; at 0.5 µM): -42.2% (inactive) and 22% (inactive)
- inhibition ([14]; measured here: with BGB IC20, at 0.5 µM): -50.9% and 58.5%
- inhibition ([14]; measured here: with BGB IC20, at 5 µM): -41.8% and 56%
- inhibition ([14]; measured here: with cisplatin IC20, at 0.5 µM): -43.1% and 12.8%
- inhibition ([14]; measured here: with cisplatin IC20, at 5 µM): -15.2% and -22.2%
- inhibition ([14]; single agent, at 5 µM): -37.9% and -11.7%
- inhibition ([15]; at 0.5 µM): -101% (inactive) and -12.1% (inactive)
- inhibition ([15]; measured here: combination with BGB at IC20, at 0.5 µM): -94% and -48.1%
- inhibition ([15]; measured here: combination with cisplatin at IC20, at 0.5 µM): -123% and -10.4%
- inhibition ([16]; at 0.5 µM): -11.4% (inactive) and -9.63% (inactive)
- inhibition ([16]; measured here: combo with BGB at IC20, at 0.5 µM): -10.9% and -2.68%
- inhibition ([16]; measured here: combo with cisplatin at IC20, at 0.5 µM): -12.2% and -16.4%

Compound: COC(=O)[C@@H]1[C@H]2C[C@H]3c4[nH]c5ccccc5c4CCN3C[C@@H]2CC[C@@H]1O
- outcome [1]: inactive
- outcome [2]: inactive
- outcome [3]: inactive
- outcome [4]: inactive
- outcome [5]: inactive
- z-score [6, 17]: 0.194 (inactive) and -0.872 (inactive)
- z-score [6, 18]: 0.2 and -0.116
- remaining NAD [7]: 10 nM (inactive)
- luciferase signal [8]: 44 AU (inactive)
- z-score [9]: 0.525 (inactive) and 0.82 (inactive)

Compound: CN1CCC(=C2c3ccccc3CCc3sccc32)CC1
- outcome [1]: inactive
- outcome [2]: inactive
- outcome [3]: inactive
- outcome [4]: inactive
- z-score [6, 17]: -0.441 (inactive) and -0.79 (inactive)
- z-score [6, 18]: -0.11 and 0.709
- remaining NAD [7]: 10 nM (inactive)
- luciferase signal [8]: 76 AU (inactive)
- z-score [9]: -0.795 (inactive)

Compound: COc1ccc(CCN(C)CCCC(C#N)(c2ccc(OC)c(OC)c2)C(C)C)cc1OC (centres undefined)
- outcome [1]: inactive
- outcome [2]: inactive
- outcome [3]: inactive
- outcome [4]: inactive
- outcome [5]: inactive
- z-score [6, 17]: -1.23 (inactive) and 0.18 (inactive) and -0.391 (inactive)
- z-score [6, 18]: -2.03 and 0.282 and -0.248
- remaining NAD [7]: 10 nM (inactive)
- luciferase signal [8]: 96 AU (inactive)

Compound: CC(=O)Oc1ccccc1C(=O)O
- outcome [1]: inactive
- outcome [2]: inactive
- outcome [3]: inactive
- outcome [4]: inactive
- outcome [5]: inactive
- z-score [6, 17]: -0.282 (inactive) and -0.31 (inactive) and 0.455 (inactive)
- z-score [6, 18]: 0.817 and -0.843 and -0.759
- remaining NAD [7]: 10 nM (inactive)
- luciferase signal [8]: 92 AU (inactive)
- z-score [9]: 0.51 (inactive) and 0.115 (inactive)
